Experimental data: PubChem BioAssay AID2606 (The Scripps Research Institute Molecular Screening Center, 2010)
Among all 320,000 compounds or so, about 160 (0.05%) were called active. Many of the other results were omitted from the sample, so actives are more common in it than they were. A number with no mark means an inactive call. No stated cut-off is given here; in the data, active means inhibition above about 38%; inactive means the rest.

Biological target: Serine protease Rv3671c (Mycobacterium tuberculosis (strain ATCC 25618 / H37Rv)) (UniProt P9WHR9)
Sequence (P9WHR9 whole entry, looked up, the tested form may be a part): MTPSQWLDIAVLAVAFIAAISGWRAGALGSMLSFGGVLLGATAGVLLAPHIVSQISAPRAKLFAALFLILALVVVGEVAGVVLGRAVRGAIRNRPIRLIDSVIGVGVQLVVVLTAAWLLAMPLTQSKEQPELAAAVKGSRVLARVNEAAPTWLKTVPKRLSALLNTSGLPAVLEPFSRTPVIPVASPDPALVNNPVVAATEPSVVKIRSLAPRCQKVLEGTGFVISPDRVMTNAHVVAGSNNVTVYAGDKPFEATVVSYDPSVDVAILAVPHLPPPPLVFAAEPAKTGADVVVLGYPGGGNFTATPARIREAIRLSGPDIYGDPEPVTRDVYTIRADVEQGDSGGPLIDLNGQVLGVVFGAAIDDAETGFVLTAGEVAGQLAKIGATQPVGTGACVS
Assay: Rv3671c serine protease inhibitors, primary screen, biochemical, fluorescence polarization, M. tuberculosis H37Rv (AID 2606);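 further: extracellular domain of Rv3671c used as enzyme; 0% = enzyme with DMSO and 100% = no enzyme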
Conditions: at 5.96 µM; active compounds read high

Row | Compound | inhibition
1 | C=CCn1c(-c2ccc(Cl)cc2)ccc(C#N)c1=O | -12.4%
2 | Cc1onc(-c2c(F)cccc2Cl)c1C(=O)N(C)CC(=O)Nc1cccc(F)c1 | 2.86%
3 | C/C(=N/NS(=O)(=O)c1ccccc1)c1ccc(NC(=O)C(F)(F)F)cc1 | -8.65%
4 | Cc1ccc(S(=O)(=O)NC(=O)COc2ccccc2C)cc1 | 7.88%
5 | CCCC(C)c1nnc(NC(=O)C2CC(=O)N(c3ccc(OCC)cc3)C2)s1 (configuration not stated) | 9.03%
6 | CC(C)(C)S(=O)(=O)c1ccccc1-c1noc(-c2ccccc2)c1C(N)=O | 8.18%
7 | COCCOC(=O)c1sc(=S)n(CCOC)c1N | 40% (active)
8 | CC(C)CCNC(=O)c1cccnc1Sc1ccccc1 | -12.3%
9 | CC(C)(C)NS(=O)(=O)NC(=O)C1=C(N2CCCC2)COC1=O | -1.86%
10 | CC(C)C(=O)N1CCN(CCN=CC2=C(O)CC(c3ccco3)CC2=O)CC1 (configuration not stated) | -4.57%
11 | CCc1nc2ccc(C(=O)N3CCN(c4cccc(Cl)c4)CC3)cc2nc1CC | 0.29%
12 | CCOC(=O)C1CCN(S(=O)(=O)c2ccc3c(c2)N(C(C)=O)CCO3)CC1 | 2.87%
13 | CC(=O)N1Cc2ccccc2CC1C(=O)O (configuration not stated) | -1.84%
14 | CCCCN(CCCC)C(=O)CCS(=O)(=O)c1ccc2c(c1)n(C)c(=O)c(=O)n2C | -1.54%
15 | CCCCn1c(=S)[nH]c2cc(S(=O)(=O)N3CCCCC3)ccc21 | -12.1%
16 | O=C1NC[C@@H](Cc2ccc(O)cc2)N(CCc2cccc(F)c2)C1=O | 5.74%
17 | CN=C(c1ccccc1)c1c(C)cccc1C | 10.9%
18 | Cc1cnc(C(=O)N2CCCC(C(=O)c3ccc(C(F)(F)F)cc3)C2)cn1 (configuration not stated) | -4.62%
19 | CCC(C)c1ccc(NC(=O)COC(=O)C2CCCC2)cc1 (configuration not stated) | -4.19%

Row | Compound | inhibition
20 | O=C(NCc1ccccc1)c1ccc(CNc2c(N3CCCC3)c(=O)c2=O)cc1 | 3.23%
21 | O=C(Nc1sc2c(c1-c1nc3ccccc3[nH]1)CCCC2)C1CC1 | -3.57%
22 | COc1cc(C(=O)NCc2ccncc2)cc(Br)c1OCc1ccccc1 | -8.67%
23 | O=S(=O)(c1cc(Cl)ccc1Cl)N1CCN(Cc2ccco2)CC1 | -5.87%
24 | Cc1ccn2c(=O)c(NC(=O)c3cccc4ccccc34)c(C)nc2c1 | -5.92%
25 | OC(COCc1ccco1)CN1CCN(c2ccccc2)CC1 (configuration not stated) | 5.86%
26 | c1ccc2[nH]c(-c3nc4ccccc4[nH]3)nc2c1 | 77.5% (active)
27 | COCCN(Cc1nc(-c2ccc(C(F)(F)F)cc2)no1)C(C)C | -6.51%
28 | CCOC(=O)[C@@H]1[C@H]2COc3ccc(Br)cc3[C@H]2N2C(=O)N(c3ccc(C)cc3)C(=O)[C@@]12C | 0.17%
29 | CC(=O)OCCOCn1cnn2c(=O)c(Br)c(C)nc12 | 9.74%
30 | C[C@H](NS(=O)(=O)c1ccc(Cl)cc1)C(=O)OCC(=O)N1CCOCC1 | 3.78%
31 | Cn1nnnc1SCC(=O)NNC(=O)c1ccc(Br)cc1 | -1.13%
32 | CCCCc1cc2c(s1)CCCC/C2=N/O | -4.78%
33 | COCc1c(C(=O)OCC(=O)Nc2ccc(OC(F)F)cc2)oc2ccccc12 | -1.7%
34 | CCC(C)[C@H](NC(=O)N1c2ccccc2NC(=O)[C@@H]1C(C)C)C(=O)N[C@@H](Cc1ccccc1)C(=O)O (some centres not stated) | 6.36%
35 | CCc1cccc2c(C=C(C#N)C#N)cn(CC(=O)N3CCCCC3)c12 | -5.84%
36 | CC(C)(COC(=O)Nc1ccccc1)COC(=O)Nc1ccccc1 | -8%
37 | N#C/C=C\Oc1ccc(Cl)cc1N | -2.18%
38 | CCc1ccc(N(C(=O)c2csnn2)C(C(=O)NC2CCCCC2)c2cccnc2)cc1 (configuration not stated) | -1.12%

Row | Compound | inhibition
39 | CN=C1C=C/C(=N/N=c2\ccn(O)cc2C)C=C1C | -17.4%
40 | Cc1ccc(NC(=O)C2(N3CCC3=O)CCCCC2)cc1 | 3.63%
41 | COc1ccc(OC)c(NC(=O)Cc2cccs2)c1 | 2.15%
42 | C/C(=N\NC(=O)c1ccc(CSc2nc(C)cc(C)n2)cc1)C1CCCCC1 | -1.11%
43 | COc1ccccc1NC(=S)N1CCN(C(c2ccccc2)c2ccccc2)CC1 | -3.52%
44 | O=C(O)c1ccn(COc2ccc(Br)cc2)n1 | 5.52%
45 | NS(=O)(=O)c1ccc(CNC(=O)c2ccc(Cl)cc2[N+](=O)[O-])cc1 | -8.53%
46 | CSc1ccc(C(=O)C2CCCN(C(=O)c3ccc(C)nc3)C2)cc1 (configuration not stated) | 1.04%
47 | Cc1ccc(N2CCN(c3ccc([N+](=O)[O-])cn3)CC2)c(C)c1 | -8.33%
48 | COC(=O)COc1cccc2c(=O)n(CC(=O)NCc3ccccc3)ccc12 | -8.57%
49 | CC(=O)c1ccc(N2CCN(C(=O)CCNC(=O)Cn3ccc4ccccc4c3=O)CC2)cc1 | -8.01%
50 | O=C(COC(=O)c1ccc(S(=O)(=O)N2CCc3ccccc3C2)cc1)NC(=O)NCc1ccco1 | -44.5%
51 | C/C=C/C=C/C(=O)OCC(=O)Nc1ccc(Cl)cc1 | -1.55%
52 | COCCN(C(=O)CSCc1ccc(C)cc1)c1c(N)n(CC(C)C)c(=O)[nH]c1=O | 8.34%
53 | CCn1c(SCC(=O)Nc2ccc(Br)cc2)nc2sc3c(c2c1=O)CCN(C)C3 | -7.34%
54 | CN(Cc1ccccc1)C(=O)COC(=O)c1ccccc1Nc1ccccc1 | -5.06%
55 | COCCn1c(SCC(=O)c2[nH]c(C)c(C(C)=O)c2C)nc2ccccc2c1=O | 1.17%
56 | Cc1ccc(S(=O)(=O)N[C@@H](Cc2ccccc2)C(=O)N2CCC(C(=O)N[C@H](C(=O)O)C(C)O)CC2)cc1 (some centres not stated) | -3.25%
57 | CC(O)CN(Cc1ccc(Cl)cc1)CC(C)O (configuration not stated) | 6.26%
